PubChem BioAssay
Calls of active or inactive are those of the source.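 Rule for the calls, unless noted: active = inhibition at or above 50% at 10 µM; inactive = inhibition below 50%.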

Experiments:
[1] = inhibitors of TNFa-induced NFkB p65 translocation, primary screen, imaging, HUVEC, MLSMR starter and 10KST1 sets (AID 438;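 active = inhibition above 20% together with a positive visual image hit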;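 note: compound added about 3h40 before a 20 min TNFalpha stimulation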;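 for inhibition: signal is the nuclear over cytoplasmic p65 intensity ratio per well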); conditions: HUVEC TNFa-induced p65 nuclear translocation; cell count: measured here: nuclei count (cytotoxicity indicator), at 2.08 µM; inhibition: at 2 µM, stronger effect = higher value, 0% TNFa-plus-vehicle, 100% no-TNFa wells
[2] = inhibitors of mutant huntingtin aggregation, primary screen, imaging, exon1htt(103Q)mCFP cells, high-content imaging (AID 483;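 active = visual image review flags a hit and inhibition of aggregation exceeds 20%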;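 note: compound exposure lasted 3 days before fixation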;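 for nuclei count: percent of the per-plate median nuclei count of sample wells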); conditions: exon1htt(103Q)mCFP cell line, aggregate imaging, at 2 µM; inhibition of aggregation: stronger effect = higher value; nuclei count: measured here: cell count, toxicity
[3] = inhibitors of E-selectin induction by TNFa, primary screen, imaging, HUVEC, immunofluorescence, MLSMR starter and 10KST1 sets (AID 487;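 active = visually confirmed hit in the image check and inhibition above 20%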;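 for inhibition: signal is fraction of cell area covered by stained E-selectin grains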;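 for nuclei count: 100% = median nuclei count of all wells on the same plate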); conditions: HUVEC TNFalpha-induced E-selectin immunofluorescence imaging, at 2 µM; inhibition: stronger effect = higher value; nuclei count: measured here: cell number, toxicity
[4] = target: Voltage-gated potassium channel subunit beta-2 (Rattus norvegicus) (UniProt P62483); assay: KvBeta enzyme negative modulators, primary screen, biochemical, NADPH fluorescence (AID 622;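 active = fluorescence slope higher than the sample average by over 3 SD, cut at about -0.22 in these data, passing the limit was not always enough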;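 note: slope of raw intensity against log time taken from 70 to 1610 s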); conditions: recombinant KvBeta, 4-cyanobenzaldehyde reduction, at 10 µM, stronger effect = higher value
[5] = target: Voltage-gated potassium channel subunit beta-2 (Rattus norvegicus) (UniProt P62483); assay: KvBeta positive modulators, primary screen, biochemical, NADPH fluorescence (AID 623;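 active = NADPH fluorescence slope more negative than the mean of all samples by about 3 SD, 99.7% confidence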;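 note: fluorescence intensity change per second fitted from 20 to 320 s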); conditions: Recombinant KvBeta, NADPH fluorescence decrease slope, 10 min; at 10 µM; stronger effect = lower value
[6] = target: Alpha-2C adrenergic receptor (Homo sapiens) (UniProt P18825); assay: modulators of alpha2C/GIRK thallium flux, primary screen, cell-based, HEK293 alpha2C/GIRK1/2 (AID 624;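 active = fluorescence slope after compound addition differing from the mean of all screened samples at 99.7% confidence, in either direction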;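 note: slope of fluorescence ratio to pre-addition baseline per second over 15 to 24 s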); conditions: thallium flux BTC fluorescence, at 10 µM, actives lie on both sides
[7] = inhibitors of Sendai virus-induced IRF3 signaling, primary screen, TLR/RLR signaling modifier project, cell-based, Sendai virus stimulus, luciferase, 10K MLSCN set (AID 602276); conditions: HEK293 RL24 IRF3 luciferase reporter, at 10 µM, stronger effect = higher value;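 note: firefly luciferase from ISG56 promoter only with Renilla not read in this screen; 0% = Sendai virus plus DMSO and 100% = medium plus DMSO without virus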
[8] = inhibitors of poly I:C-induced TLR3 signaling, primary screen, cell-based, poly I:C stimulus, luciferase, 10K MLSCN set (AID 602277;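 active = inhibition of the reporter signal at or above 50%; inactive = inhibition below 50%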); conditions: HEK293-TLR3 RL24 IRF3 luciferase reporter, at 10 µM, stronger effect = higher value

Sequence of Alpha-2C adrenergic receptor (Homo sapiens) (P18825 whole entry, looked up): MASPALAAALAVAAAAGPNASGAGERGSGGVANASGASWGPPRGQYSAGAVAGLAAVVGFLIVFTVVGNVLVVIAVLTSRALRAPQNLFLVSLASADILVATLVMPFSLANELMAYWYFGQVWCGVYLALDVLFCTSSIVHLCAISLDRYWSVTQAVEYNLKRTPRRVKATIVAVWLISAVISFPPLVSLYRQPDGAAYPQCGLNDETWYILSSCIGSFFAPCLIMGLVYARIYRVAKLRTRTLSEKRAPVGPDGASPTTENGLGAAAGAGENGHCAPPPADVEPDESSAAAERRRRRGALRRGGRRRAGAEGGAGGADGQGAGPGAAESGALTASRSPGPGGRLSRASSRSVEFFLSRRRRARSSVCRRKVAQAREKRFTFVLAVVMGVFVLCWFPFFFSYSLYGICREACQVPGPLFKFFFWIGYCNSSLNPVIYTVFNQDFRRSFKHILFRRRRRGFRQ
Sequence of Voltage-gated potassium channel subunit beta-2 (Rattus norvegicus) (P62483 whole entry, looked up): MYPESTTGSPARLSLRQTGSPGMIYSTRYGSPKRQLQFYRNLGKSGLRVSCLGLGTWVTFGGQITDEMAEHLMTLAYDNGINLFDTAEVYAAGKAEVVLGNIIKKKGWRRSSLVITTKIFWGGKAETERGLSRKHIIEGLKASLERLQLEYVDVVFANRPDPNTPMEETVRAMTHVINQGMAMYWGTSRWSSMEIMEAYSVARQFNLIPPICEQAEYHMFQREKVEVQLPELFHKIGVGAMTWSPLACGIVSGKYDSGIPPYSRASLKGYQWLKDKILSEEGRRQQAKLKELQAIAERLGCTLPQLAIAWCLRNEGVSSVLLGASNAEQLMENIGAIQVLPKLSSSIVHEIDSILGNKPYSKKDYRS

Row | SMILES | cell count [1] | inhibition [1] | inhibition of aggregation [2] | nuclei count [2] [%] | inhibition [3] | nuclei count [3] [%] | fluorescence slope [4] | NADPH fluorescence slope [5] | slope [6] | inhibition [7] | inhibition [8]
1 | CCC(Sc1nc(-c2ccccc2)c(C#N)c(=O)[nH]1)C(=O)Nc1cc(C)on1 (stereo not drawn) | 327 | 2.5% (inactive) | -9.8% (inactive) | 115 | -74.9% (inactive) | 127 | -0.357 (inactive) | -1.8e-05 (inactive) | 0.00594 (inactive) | 6.22% (inactive) | 7.77% (inactive)
2 | CCOC(=O)N1CCN(C(=O)CSc2cc(C)nc3c(-c4ccccc4OC)c(C)nn23)CC1 | 543 | -9.8% (inactive) | -34.4% (inactive) | 122 | 14.7% (inactive) | 110 | -0.54 (inactive) | 1.2e-05 (inactive) | 0.00377 (inactive) | -11.1% (inactive) | -5.36% (inactive)
3 | CN1CCN(Cc2nc3c(c(=O)[nH]c(=O)n3C)n2CCc2ccccc2)CC1 | 632 | 7.4% (inactive) | 6.7% (inactive) | 99.2 | -34.7% (inactive) | 119 | -0.436 (inactive) | -1.6e-05 (inactive) | 0.00646 (inactive) | 3.33% (inactive) | 39.3% (inactive)
4 | CCOc1nc(OCC)nc(N2CCC(C)CC2)n1 | 499 | 9.1% (inactive) | 5.9% (inactive) | 106 | -118% (inactive) | 138 | -0.242 (inactive) | -3.2e-05 (inactive) | 0.005 (inactive) | 16.6% (inactive) | 20.5% (inactive)
5 | O=C(NC1CCCCC1)c1ccc(S(=O)(=O)N2CCCCC2)cc1 | 392 | 2.1% (inactive) | 5.8% (inactive) | 96.4 | -49.2% (inactive) | 119 | -0.588 (inactive) | 1.4e-05 (inactive) | 0.00499 (inactive) | -18.3% (inactive) | -7.9% (inactive)
6 | Cc1noc(C)c1CSc1ccccc1C(=O)N1CCN(c2ccccc2)CC1 | 427 | -1.2% (inactive) | -3.3% (inactive) | 95.9 | 14.6% (inactive) | 105 | -0.482 (inactive) | 1.7e-05 (inactive) | 0.00481 (inactive) | 1.46% (inactive) | 7.95% (inactive)
7 | CCc1ccccc1NC(=O)c1ccoc1C | 399 | 2.4% (inactive) | 0.7% (inactive) | 97.9 | -12.3% (inactive) | 99.5 | -0.493 (inactive) | -5.8e-05 (inactive) | 0.00456 (inactive) | 13.9% (inactive) | 17.6% (inactive)
8 | O=C(CCCn1c(=O)c2sccc2n(Cc2cc(=O)n3ccccc3n2)c1=O)NCc1ccco1 | 729 | -2.9% (inactive) | -3.9% (inactive) | 106 | -67.8% (inactive) | 116 | -0.575 (inactive) | 3.3e-07 (inactive) | 0.0069 (inactive) | -12.7% (inactive) | -8.56% (inactive)
9 | Nc1nc2ccccc2n1C(=O)CCc1ccccc1 | 663 | -1.2% (inactive) | -11.5% (inactive) | 69 | -36.3% (inactive) | 125 | -0.396 (inactive) | -3.8e-05 (inactive) | 0.0047 (inactive) | -24.1% (inactive) | -73.1% (inactive)
10 | Cc1nc2ccccc2c2oc(C(=O)N3CCC(N4CCCCC4)CC3)cc12 | 591 | -4.4% (inactive) | -14.4% (inactive) | 100 | -12.1% (inactive) | 119 | -0.602 (inactive) | -3.1e-05 (inactive) | 0.00619 (inactive) | -0.549% (inactive) | 24% (inactive)
11 | Cc1cc(-n2c(C)cc(C(=O)CSc3nnnn3-c3ccc(Cl)cc3)c2C)no1 | 415 | 4.2% (inactive) | 2.2% (inactive) | 94 | -55.8% (inactive) | 109 | -0.403 (inactive) | -3.2e-05 (inactive) | 0.00589 (inactive) | 9.68% (inactive) | 13.2% (inactive)
12 | COc1ccccc1N1CCN(C(=O)C(Cc2ccccc2)NC(=O)C2CCCCC2)CC1 (stereo not drawn) | 370 | -0.9% (inactive) | 11.3% (inactive) | 65.4 | -114% (inactive) | 96.1 | -0.428 (inactive) | -0.000112 (inactive) | 0.00516 (inactive) | 0.074% (inactive) | 17.7% (inactive)
13 | CCOC(=O)C1CCN(C(=O)c2ccc(Cl)c(Cl)c2)CC1 | 322 | 4.4% (inactive) | 7.9% (inactive) | 83.5 | -64.6% (inactive) | 110 | -0.522 (inactive) | 1.1e-05 (inactive) | 0.00596 (inactive) | -22.5% (inactive) | -5.49% (inactive)
14 | COc1ccc(OCC(=O)N2CCN(C(=O)COc3ccc(Br)cc3)CC2)cc1 | 665 | -28.3% (inactive) | -4% (inactive) | 108 | -13.6% (inactive) | 103 | -0.486 (inactive) | -3.9e-05 (inactive) | 0.00463 (inactive) | 18% (inactive) | 20.9% (inactive)
15 | O=C1OCc2cc(NC(=O)C3CCCO3)ccc21 (stereo not drawn) | 790 | -8.1% (inactive) | 13.1% (inactive) | 111 | -31.8% (inactive) | 111 | -0.379 (inactive) | 5.7e-07 (inactive) | 0.00421 (inactive) | 3.9% (inactive) | 13.5% (inactive)
16 | CC1Cn2c(nnc2-c2ccc(F)cc2)S1 (stereo not drawn) | 741 | -17.7% (inactive) | -26.8% (inactive) | 119 | -40% (inactive) | 101 | -0.583 (inactive) | -2.2e-05 (inactive) | 0.00604 (inactive) | -1.17% (inactive) | 28.5% (inactive)
17 | COc1ccc(NC(=O)N2CCN(c3nc(-c4cccc(OC)c4)cs3)CC2)cc1 | 564 | -7.5% (inactive) | 8.8% (inactive) | 93.9 | -23.1% (inactive) | 104 | -0.478 (inactive) | -3.3e-05 (inactive) | 0.0039 (inactive) | 2.91% (inactive) | -56.5% (inactive)
18 | CN(Cc1nc(-c2ccncc2)no1)S(=O)(=O)c1ccccc1 | 560 | 0.6% (inactive) | -16.9% (inactive) | 103 | -18.6% (inactive) | 104 | -0.654 (inactive) | -4.4e-05 (inactive) | 0.00664 (inactive) | 12.9% (inactive) | 13.2% (inactive)
19 | C=CCn1c2ccccc2c2nnc(SCC(=O)NC(C(=O)OC)C(C)C)nc21 (stereo not drawn) | 787 | -1.4% (inactive) | 10.3% (inactive) | 104 | -83.9% (inactive) | 103 | -0.424 (inactive) | -0.000127 (inactive) | 0.00508 (inactive) | 14.6% (inactive) | 27.7% (inactive)
20 | O=C(C1CC1)N1CCc2cc(Br)cc(S(=O)(=O)N3CCOCC3)c21 | 300 | 2.2% (inactive) | -4.4% (inactive) | 106 | -22.9% (inactive) | 112 | -0.59 (inactive) | -3.6e-05 (inactive) | 0.00736 (inactive) | 15.4% (inactive) | 24.8% (inactive)
21 | CCn1c(SCC(=O)C(C)(C)C)nnc1-c1cnccn1 | 581 | 6.5% (inactive) | 9.1% (inactive) | 98.5 | -27.3% (inactive) | 100 | -0.51 (inactive) | -6.4e-06 (inactive) | 0.00526 (inactive) | 2.48% (inactive) | 1.65% (inactive)
22 | CCCCn1c(CNC(=O)CCC)nc2ccccc21 | 635 | 3.9% (inactive) | -10.7% (inactive) | 124 | -30.1% (inactive) | 116 | -0.565 (inactive) | -4.3e-05 (inactive) | 0.00641 (inactive) | 5.22% (inactive) | 31.7% (inactive)
23 | N#Cc1cc2ccccc2nc1SCC(=O)Nc1ccccc1N1CCOCC1 | 448 | 13.7% (inactive) | 8.2% (inactive) | 100 | -12.8% (inactive) | 106 | -0.481 (inactive) | -2.6e-05 (inactive) | 0.00662 (inactive) | 9.6% (inactive) | 9.63% (inactive)
24 | O=C(NC1CC1)c1cccc(Nc2ccc(-c3ccc4c(c3)OCCO4)nn2)c1 | 336 | -1.6% (inactive) | -55% (inactive) | 106 | -177% (inactive) | 126 | -0.358 (inactive) | -2.6e-05 (inactive) | 0.00455 (inactive) | -75.9% (inactive) | -132% (inactive)
25 | CC1=C(C(=O)NC2CCC(C)CC2)C2(CCC(C)CC2)OC1=O (stereo not drawn) | 640 | 17.2% (inactive) | -14.7% (inactive) | 99.8 | 5.3% (inactive) | 126 | -0.486 (inactive) | 7.7e-06 (inactive) | 0.00549 (inactive) | 10.7% (inactive) | 15.1% (inactive)
26 | Cc1cc(C)c(OCC(=O)Nc2ccc3c(c2)OCO3)cc1C | 327 | -0.7% (inactive) | 7.3% (inactive) | 101 | 9.8% (inactive) | 103 | -0.437 (inactive) | 4.6e-05 (inactive) | 0.00669 (inactive) | -6.64% (inactive) | -49.1% (inactive)
27 | O=C(NCc1ccco1)C1(S(=O)(=O)c2ccc(Cl)cc2)CC1 | 412 | 1.1% (inactive) | -16% (inactive) | 120 | -100% (inactive) | 115 | -0.639 (inactive) | 2e-05 (inactive) | 0.00602 (inactive) | 16.2% (inactive) | 32.7% (inactive)
28 | Cc1cc(C)n(-c2nc3sc4c(c3c3nnc(SCC(N)=O)n23)CC(C)(C)OC4)n1 | 368 | 6.9% (inactive) | -7.7% (inactive) | 88.2 | -4.5% (inactive) | 116 | -0.318 (inactive) | 3.6e-06 (inactive) | 0.00476 (inactive) | 6.12% (inactive) | 10.9% (inactive)
